{
  "source": "PubChem BioAssay (NCI)",
  "note": "Where “and” joins values, the source holds several entries; their conditions need not be identical. Equal entries are not always repeated. This is part of a sample that, as a whole, favours compounds with a hit. Of some 83,000 tested, about 20% had one in any assay.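 Plates (96-well) were seeded with cells, treated with compound at one concentration, and incubated for 48 hours before percent growth was determined.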 Calls of active or inactive are those of the source. How the source made its calls: active means growth percent below 10; inactive means the rest.",
  "data": [
    {"tested_on": "KM12 colon", "assay": "NCI-60 one-dose screen, 48 h (100 = growth as untreated, 0 = no growth, -100 = all killed)", "conditions": "10 µM", "values": [
      {"smiles": "N#Cc1ccc(-c2nn(-c3ccc(C(=O)O)cc3)cc2CNc2cc(Cl)cc(C(F)(F)F)c2)cc1", "growth": "4.92% (active)"},
      {"smiles": "CN1C(=O)N(C)C2SC(N/N=C/c3ccccc3F)=NC21", "note": "(centres undefined)", "growth": "45.2% (inactive)"},
      {"smiles": "COc1cc2c(cc1OC)/C(=C\\c1sc(Nc3ccc(O)cc3)nc1O)C(C(=O)O)=N2", "growth": "20.9% (inactive)"},
      {"smiles": "CN1CCN(c2ccc(C(=O)/C=C/c3cc(C(F)(F)F)ccc3Cl)cc2)CC1", "growth": "-36.5% (active)"},
      {"smiles": "CC(=O)c1cc(C(=O)c2ccc3c(c2)NC(=O)CO3)n2ccc3ccccc3c12", "growth": "51.5% (inactive)"},
      {"smiles": "COc1ccc(C(=O)NC(=S)N2CCN(c3ncnc4c3cnn4-c3ccccc3)CC2)cc1", "growth": "84.4% (inactive)"},
      {"smiles": "CC(=O)Nc1nc(-c2ccc(N3CCN(C)CC3)c(NS(=O)(=O)c3cccc4c(N(C)C)cccc34)c2)cs1", "growth": "59.8% (inactive)"},
      {"smiles": "O=[N+]([O-])c1ccc(-c2nc(-c3ccccc3)c(-c3ccccc3)n2-c2ccc(S(=O)(=O)Nc3ncccn3)cc2)cc1", "growth": "30.8% (inactive)"},
      {"smiles": "O=C(c1ccc(Cl)cc1)C1[C@H](c2ccc(Br)cc2)[C@@H](c2ccccc2)NC12C(=O)Nc1ccc(Br)cc12", "note": "(some centres undefined)", "growth": "-50.8% (active)"},
      {"smiles": "O=C(CSc1nnc(-c2c[nH]c3ccccc23)n1-c1ccccc1)c1ccc(Cl)cc1", "growth": "78.7% (inactive)"},
      {"smiles": "Cc1noc2c(Cc3ccccc3)nn(CC(=O)N/N=C/c3ccc(Cl)cc3)c(=O)c12", "growth": "72.6% (inactive)"},
      {"smiles": "O=C(NO)c1ccc(CNC(=O)[C@H]2Cc3c([nH]c4ccccc34)[C@H](c3ccc(Cl)cc3)N2)cc1", "growth": "19.6% (inactive)"},
      {"smiles": "COc1ccc(C(C)=C(c2ccc(OCCCN(C)C)cc2)c2ccc(OCCCN(C)C)cc2)cc1", "growth": "-85.5% (active)"},
      {"smiles": "O=C(NCCCCC(c1ccc(F)cc1)c1ccc(F)cc1)NCCCc1cccnc1", "growth": "18% (inactive)"},
      {"smiles": "O=C(Nc1cccc(-c2cn(-c3ccc4oc(=O)ccc4c3)nn2)c1)Nc1cc(C(F)(F)F)cc(C(F)(F)F)c1", "growth": "33.2% (inactive)"},
      {"smiles": "CC(C)Sc1nc(NC2CC2)c(C#N)c(-c2ccccc2)n1", "growth": "94.7% (inactive)"},
      {"smiles": "COc1ccc(CN2[C@@H](C(=O)NCc3ccc(C(=O)NO)cc3)Cc3c([nH]c4ccccc34)[C@@H]2C)cc1", "growth": "20.4% (inactive)"},
      {"smiles": "COC1=C[C@]23CCC(=O)N2CCc2cc4c(cc2[C@@H]3[C@@H]1OC(=O)CCCC(C)C)OCO4", "growth": "48.7% (inactive)"},
      {"smiles": "C=CC(=O)Nc1ccc(C(=O)/C=C/c2ccc(N(C)CCF)cc2)c(O)c1", "growth": "-82.6% (active)"},
      {"smiles": "OCc1[nH]nc2cc(Nc3ncc4ccc(Br)c(OC5CCC(O)CC5)c4n3)ccc12", "note": "(centres undefined)", "growth": "2.85% (active)"},
      {"smiles": "OCCNc1oc(-c2ccccc2)nc1[P+](c1ccccc1)(c1ccccc1)c1ccccc1", "growth": "-35.9% (active)"},
      {"smiles": "CCCCOc1ccc(Nc2nc3ccccc3nc2Nc2ccc(OCCCC)cc2)cc1", "growth": "86.8% (inactive)"},
      {"smiles": "C=C[C@@]12CN3CC[C@]1(O)[C@@](C(=O)OC)(CO2)c1[nH]c2ccccc2c1C3", "growth": "78% (inactive)"},
      {"smiles": "COc1ccc(NC(=O)CSc2nnc(-c3ccc4nc(-c5ccc(Cl)cc5)[nH]c4c3)o2)cc1", "growth": "60.4% (inactive)"},
      {"smiles": "Cc1ccc(-c2ccc(SCC(=O)Nc3ccc(Cl)c(C(F)(F)F)c3)nn2)cc1", "growth": "24.7% (inactive)"},
      {"smiles": "CN1CCN(Cc2ccc(NC(=O)c3cncc(C#Cc4cnc5ccc(N[C@H]6CCOC6)nn45)c3)cc2C(F)(F)F)CC1", "growth": "-89.7% (active)"},
      {"smiles": "CN(C)c1ccc(/C=C/c2nc3ccccc3c(=O)n2CC(=O)Nc2ccccc2)cc1", "growth": "75.7% (inactive)"},
      {"smiles": "COc1ccccc1NCc1ccc(CO)n1-c1ccc(C)cc1", "growth": "105% (inactive)"},
      {"smiles": "Cc1ccc(-c2nc3ccc(C(=O)N=Nc4c(O)[nH]c5ccc(Cl)cc45)cc3[nH]2)cc1", "growth": "4.98% (active)"},
      {"smiles": "CN1CCN(c2ccc(Nc3nc(N4CCN(S(=O)(=O)c5ccc(Cl)cc5)CC4)c4sccc4n3)cc2)CC1", "growth": "-15.3% (active)"},
      {"smiles": "N#Cc1c(-c2ccc(Cl)cc2)cc(-c2ccccc2)nc1OCc1ccccc1", "growth": "82.6% (inactive)"},
      {"smiles": "CN1CCO/C1=C(/NC(=O)c1ccc(Cl)cc1)[P+](c1ccccc1)(c1ccccc1)c1ccccc1", "growth": "64.5% (inactive)"},
      {"smiles": "O=C(Cc1ccc2c(c1)CN(C1CCC(=O)NC1=O)C2=O)NCCc1ccccc1", "note": "(centres undefined)", "growth": "6.24% (active)"},
      {"smiles": "N#Cc1c(NC(=O)c2ccc(C(F)(F)F)c(Cl)c2)sc2c1CCC(=O)C2", "growth": "-28.4% (active)"},
      {"smiles": "COc1ccc2[nH]c(=O)c(CSc3nccc(-c4ccc(Cl)cc4)n3)cc2c1", "growth": "31.7% (inactive)"},
      {"smiles": "C=C1CCC2C3(C)COC(c4c(F)cccc4F)OC3CCC2(C)C1C/C=C1/C(=O)OCC1O", "note": "(centres undefined)", "growth": "-67.5% (active)"},
      {"smiles": "COc1ccc([C@H]2C(C(=O)c3ccc(Cl)cc3)C3(N[C@@H]2c2ccccc2)C(=O)Nc2ccc(Cl)cc23)cc1", "note": "(some centres undefined)", "growth": "-23.4% (active)"}
    ]},
    {"tested_on": "MDA-MB-468 breast", "assay": "NCI-60 one-dose screen, 48 h (100 = growth as untreated, 0 = no growth, -100 = all killed)", "conditions": "10 µM", "values": [
      {"smiles": "N#Cc1ccc(-c2nn(-c3ccc(C(=O)O)cc3)cc2CNc2cc(Cl)cc(C(F)(F)F)c2)cc1", "growth": "-13.7% (active)"},
      {"smiles": "CN1C(=O)N(C)C2SC(N/N=C/c3ccccc3F)=NC21", "note": "(centres undefined)", "growth": "0.576% (active)"},
      {"smiles": "COc1cc2c(cc1OC)/C(=C\\c1sc(Nc3ccc(O)cc3)nc1O)C(C(=O)O)=N2", "growth": "-1.14% (active)"},
      {"smiles": "CN1CCN(c2ccc(C(=O)/C=C/c3cc(C(F)(F)F)ccc3Cl)cc2)CC1", "growth": "-97.6% (active)"},
      {"smiles": "CC(=O)c1cc(C(=O)c2ccc3c(c2)NC(=O)CO3)n2ccc3ccccc3c12", "growth": "50% (inactive)"},
      {"smiles": "COc1ccc(C(=O)NC(=S)N2CCN(c3ncnc4c3cnn4-c3ccccc3)CC2)cc1", "growth": "61.2% (inactive)"},
      {"smiles": "CC(=O)Nc1nc(-c2ccc(N3CCN(C)CC3)c(NS(=O)(=O)c3cccc4c(N(C)C)cccc34)c2)cs1", "growth": "58.2% (inactive)"},
      {"smiles": "O=[N+]([O-])c1ccc(-c2nc(-c3ccccc3)c(-c3ccccc3)n2-c2ccc(S(=O)(=O)Nc3ncccn3)cc2)cc1", "growth": "40% (inactive)"},
      {"smiles": "O=C(c1ccc(Cl)cc1)C1[C@H](c2ccc(Br)cc2)[C@@H](c2ccccc2)NC12C(=O)Nc1ccc(Br)cc12", "note": "(some centres undefined)", "growth": "-98.9% (active)"},
      {"smiles": "O=C(CSc1nnc(-c2c[nH]c3ccccc23)n1-c1ccccc1)c1ccc(Cl)cc1", "growth": "46.4% (inactive)"},
      {"smiles": "Cc1noc2c(Cc3ccccc3)nn(CC(=O)N/N=C/c3ccc(Cl)cc3)c(=O)c12", "growth": "81% (inactive)"},
      {"smiles": "O=C(NO)c1ccc(CNC(=O)[C@H]2Cc3c([nH]c4ccccc34)[C@H](c3ccc(Cl)cc3)N2)cc1", "growth": "-33.5% (active)"},
      {"smiles": "COc1ccc(C(C)=C(c2ccc(OCCCN(C)C)cc2)c2ccc(OCCCN(C)C)cc2)cc1", "growth": "-88% (active)"},
      {"smiles": "O=C(NCCCCC(c1ccc(F)cc1)c1ccc(F)cc1)NCCCc1cccnc1", "growth": "-3.04% (active)"},
      {"smiles": "O=C(Nc1cccc(-c2cn(-c3ccc4oc(=O)ccc4c3)nn2)c1)Nc1cc(C(F)(F)F)cc(C(F)(F)F)c1", "growth": "-23.3% (active)"},
      {"smiles": "CC(C)Sc1nc(NC2CC2)c(C#N)c(-c2ccccc2)n1", "growth": "80.4% (inactive) and 99.9% (inactive)"},
      {"smiles": "COc1ccc(CN2[C@@H](C(=O)NCc3ccc(C(=O)NO)cc3)Cc3c([nH]c4ccccc34)[C@@H]2C)cc1", "growth": "7.58% (active)"},
      {"smiles": "COC1=C[C@]23CCC(=O)N2CCc2cc4c(cc2[C@@H]3[C@@H]1OC(=O)CCCC(C)C)OCO4", "growth": "6.02% (active)"},
      {"smiles": "C=CC(=O)Nc1ccc(C(=O)/C=C/c2ccc(N(C)CCF)cc2)c(O)c1", "growth": "-73.6% (active)"},
      {"smiles": "OCc1[nH]nc2cc(Nc3ncc4ccc(Br)c(OC5CCC(O)CC5)c4n3)ccc12", "note": "(centres undefined)", "growth": "-87.8% (active)"},
      {"smiles": "OCCNc1oc(-c2ccccc2)nc1[P+](c1ccccc1)(c1ccccc1)c1ccccc1", "growth": "-43.2% (active)"},
      {"smiles": "CCCCOc1ccc(Nc2nc3ccccc3nc2Nc2ccc(OCCCC)cc2)cc1", "growth": "73.8% (inactive)"},
      {"smiles": "C=C[C@@]12CN3CC[C@]1(O)[C@@](C(=O)OC)(CO2)c1[nH]c2ccccc2c1C3", "growth": "-8.94% (active)"},
      {"smiles": "COc1ccc(NC(=O)CSc2nnc(-c3ccc4nc(-c5ccc(Cl)cc5)[nH]c4c3)o2)cc1", "growth": "90.8% (inactive)"},
      {"smiles": "Cc1ccc(-c2ccc(SCC(=O)Nc3ccc(Cl)c(C(F)(F)F)c3)nn2)cc1", "growth": "-31% (active)"},
      {"smiles": "CN1CCN(Cc2ccc(NC(=O)c3cncc(C#Cc4cnc5ccc(N[C@H]6CCOC6)nn45)c3)cc2C(F)(F)F)CC1", "growth": "-94% (active)"},
      {"smiles": "CN(C)c1ccc(/C=C/c2nc3ccccc3c(=O)n2CC(=O)Nc2ccccc2)cc1", "growth": "-4.96% (active)"},
      {"smiles": "COc1ccccc1NCc1ccc(CO)n1-c1ccc(C)cc1", "growth": "97.3% (inactive)"},
      {"smiles": "Cc1ccc(-c2nc3ccc(C(=O)N=Nc4c(O)[nH]c5ccc(Cl)cc45)cc3[nH]2)cc1", "growth": "-75% (active)"},
      {"smiles": "CN1CCN(c2ccc(Nc3nc(N4CCN(S(=O)(=O)c5ccc(Cl)cc5)CC4)c4sccc4n3)cc2)CC1", "growth": "-96.7% (active)"},
      {"smiles": "N#Cc1c(-c2ccc(Cl)cc2)cc(-c2ccccc2)nc1OCc1ccccc1", "growth": "65.4% (inactive)"},
      {"smiles": "CN1CCO/C1=C(/NC(=O)c1ccc(Cl)cc1)[P+](c1ccccc1)(c1ccccc1)c1ccccc1", "growth": "-19.6% (active)"},
      {"smiles": "O=C(Cc1ccc2c(c1)CN(C1CCC(=O)NC1=O)C2=O)NCCc1ccccc1", "note": "(centres undefined)", "growth": "-46.1% (active)"},
      {"smiles": "N#Cc1c(NC(=O)c2ccc(C(F)(F)F)c(Cl)c2)sc2c1CCC(=O)C2", "growth": "-71.2% (active)"},
      {"smiles": "COc1ccc2[nH]c(=O)c(CSc3nccc(-c4ccc(Cl)cc4)n3)cc2c1", "growth": "-28.5% (active)"},
      {"smiles": "C=C1CCC2C3(C)COC(c4c(F)cccc4F)OC3CCC2(C)C1C/C=C1/C(=O)OCC1O", "note": "(centres undefined)", "growth": "-24% (active)"},
      {"smiles": "COc1ccc([C@H]2C(C(=O)c3ccc(Cl)cc3)C3(N[C@@H]2c2ccccc2)C(=O)Nc2ccc(Cl)cc23)cc1", "note": "(some centres undefined)", "growth": "-3.62% (active)"}
    ]}
  ]
}
